# Hit rate of the full screen: of about 39,000 compounds, about 1,500 (3.8%) were called active. Only a selection was taken, and actives are over-represented in it overall.
# Tested on: HSkMC (human skeletal muscle cells)
# Assay: cytotoxicity call (relative viability < 0.9)
# Settings: 10 µM
row,Compound,cytotoxicity call
1,C=C/C=C/[C@@H]1C(=C)CN([C@@H](Cc2ccccc2)C(=O)OC)[C@H]1[C@@H](O)CCn1cc(CCC(=O)NO)nn1,inactive
2,COc1ccc(NC(=O)Nc2cccc3c2O[C@@H](CN(C)Cc2ccc(Oc4ccccc4)cc2)[C@@H](C)CN([C@H](C)CO)C3=O)cc1,active
3,C[C@@H]1CCCCO[C@H](CN(C)Cc2ccc(C(F)(F)F)cc2)[C@@H](C)CN([C@H](C)CO)C(=O)c2cc(NC(=O)Nc3ccc(C(F)(F)F)cc3)ccc2O1,inactive
4,COCCOC(=O)N1C(=O)[C@@]2(c3cc(C#Cc4ccc(OC)cc4)ccc31)[C@H](c1ccc(OCCO)cc1)N1[C@H](c3ccccc3)[C@H](c3ccccc3)OC(=O)[C@H]1[C@@H]2C(=O)NC[C@H](O)c1ccccc1,inactive
5,Cc1ccc(S(=O)(=O)Nc2ccc3c(c2)C(=O)N([C@H](C)CO)C[C@@H](C)[C@@H](CN(C)C(=O)C2CCCCC2)OCCCC[C@H](C)O3)cc1,inactive
6,O=C(O)CSCC(=O)N1CCCCC1,inactive
7,O=C(C[C@@H]1CC[C@H]2[C@@H](COC[C@H](O)CN2S(=O)(=O)c2ccccc2)O1)NCCN1CCCC1,inactive
8,C[C@@H]1CCCCO[C@@H](CN(C)CC2CCCCC2)[C@H](C)CN([C@H](C)CO)C(=O)c2cc(NC(=O)Nc3ccc(C(F)(F)F)cc3)ccc2O1,active
9,C[C@@H]1CN([C@@H](C)CO)C(=O)c2cccc(NC(=O)Nc3ccccc3)c2O[C@@H]1CN(C)Cc1ccc(Oc2ccccc2)cc1,inactive
10,O=C(C[C@@H]1CC=CCC[C@H](Cc2ccc(F)cc2)C(=O)OC[C@@H](Cc2c[nH]c3ccccc23)NC1=O)N[C@@H](CO)Cc1ccccc1,inactive
11,C[C@H]1CN([C@@H](C)CO)C(=O)c2cccc(NC(=O)CCCCCC(=O)Nc3ccccc3N)c2O[C@@H]1CN(C)Cc1ccc(C(F)(F)F)cc1,inactive
12,COc1oc(C(=O)NC2CCCCC2)c(-c2ccc(Cl)cc2)c1S(=O)(=O)c1ccc2c(c1)OCCO2,inactive
13,Nc1ccc(S(N)(=O)=O)cc1,inactive
14,O=C(O)c1ccnc2nc[nH]c12,inactive
15,C[C@@H]1CCCCO[C@H](CN(C)C(=O)c2ccccc2)[C@H](C)CN([C@@H](C)CO)C(=O)c2cc(NC(=O)Nc3ccc(F)cc3)ccc2O1,inactive
16,Cc1noc(C)c1NC(=O)Nc1ccc2c(c1)C(=O)N([C@@H](C)CO)C[C@@H](C)[C@H](CN(C)Cc1ccccc1)OCCCC[C@@H](C)O2,inactive
17,C[C@H](CO)N1C[C@H](C)[C@H](CN(C)C(=O)Nc2ccccc2C(F)(F)F)OCc2cnnn2CCCC1=O,inactive
18,CC1(C)C(=O)C=CC2(C)C1C=CC1(C)C2CCC2(C)C(c3ccoc3)OC(=O)C3OC312 (stereo unspecified),active
19,Cc1ccc(S(=O)(=O)Nc2ccc3c(c2)C(=O)N([C@@H](C)CO)C[C@H](C)[C@@H](CN(C)C(=O)NC2CCCCC2)OCCCC[C@H](C)O3)cc1,inactive
20,CCCCCN1CC=C[C@]23O[C@@H]4/C=C/CCC(=O)N(C)[C@H](C)[C@@H](c5ccccc5)OC(=O)[C@@H]4[C@H]2C(=O)N(c2ccccc2Cl)[C@@H]3C1=O,inactive
21,C[C@@H]1CCCCO[C@@H](CN(C)Cc2ccc(C(F)(F)F)cc2)[C@H](C)CN([C@H](C)CO)C(=O)c2cc(NS(=O)(=O)c3ccc(Cl)cc3)ccc2O1,active

row,Compound,cytotoxicity call
1,C[C@H](CO)N1C[C@H](C)[C@@H](CN(C)C(=O)Nc2ccc(C(F)(F)F)cc2)Oc2ncc(-c3ccc(C#N)cc3)cc2C1=O,inactive
2,c1cnc2c(SCc3nc4ccccc4s3)cccc2c1,active
3,C[C@H](CO)N1C[C@H](C)[C@H](CN(C)C(=O)Nc2cccc3ccccc23)Oc2ncc(C#Cc3ccc(F)cc3)cc2C1=O,inactive
4,COc1cccc(C(=O)Nc2ccc3c(c2)C(=O)N(C)[C@H]2CC[C@H](CC(=O)Nc4ccc5c(c4)CCCC5)O[C@@H]2CO3)c1,inactive
5,C[C@@H]1CN([C@H](C)CO)C(=O)Cc2cc(NS(=O)(=O)c3ccccc3)ccc2O[C@@H]1CN(C)Cc1ccc(Cl)c(Cl)c1,active
6,O=S1(=O)CCC(O)CC1,inactive
7,Cc1ccc(S(=O)(=O)Nc2cccc3c2O[C@H](CN(C)C(=O)Nc2cccc4ccccc24)[C@@H](C)CN([C@H](C)CO)C3=O)cc1,inactive
8,CN(C)c1cncc(C(=O)O)c1,inactive
9,Cc1ccc(S(=O)(=O)N(C)C[C@H]2Oc3c(NC(=O)Nc4ccc(C(F)(F)F)cc4)cccc3C(=O)N([C@@H](C)CO)C[C@H]2C)cc1,active
10,C[C@H](CO)N1C[C@H](C)[C@H](CN(C)C(=O)Nc2ccc(F)cc2)OCCCC[C@H](C)Oc2ccc(NS(=O)(=O)c3ccccc3)cc2C1=O,inactive
11,C[C@H](CO)N1C[C@H](C)[C@@H](CN(C)Cc2ccccc2)OCCCC[C@H](C)Oc2ccc(NC(=O)Nc3ccc(F)cc3)cc2C1=O,inactive
12,C[C@H]1CN([C@@H](C)CO)C(=O)Cc2cc(NC(=O)Nc3ccc(C(F)(F)F)cc3)ccc2O[C@@H]1CN(C)Cc1ccccc1,inactive
13,C[C@@H]1CCCCO[C@@H](CN(C)Cc2ccc(C(F)(F)F)cc2)[C@H](C)CN([C@@H](C)CO)C(=O)c2cc(NC(=O)Nc3ccccc3)ccc2O1,inactive
14,C[C@H]1CN([C@@H](C)CO)C(=O)c2c(c3ccccc3n2C)-c2ccccc2CO[C@H]1CN(C)C(=O)Nc1cccc(C(F)(F)F)c1,inactive
15,C=CC[C@@H](CC(=O)N(CCO)Cc1ccccc1)C(=O)N[C@H](COC(=O)[C@@H](CC=C)Cc1ccc(F)cc1)Cc1c[nH]c2ccccc12,active
16,Cc1noc(C)c1NC(=O)N(C)C[C@@H]1Oc2ccc(NC(=O)C3CC3)cc2CC(=O)N([C@@H](C)CO)C[C@@H]1C,inactive
17,O=C(C[C@@H]1CC[C@H]2[C@@H](COC[C@H](O)CN2Cc2ccccc2F)O1)N[C@H]1CCN(Cc2ccccc2)C1,inactive
18,COC(=O)C12CC3(C(=O)OC)CC(C(=O)OC)(CC(C(=O)OC)(C1)C3=O)C2=O,inactive
19,C[C@@H]1CN([C@@H](C)CO)C(=O)Cc2cc(NC(=O)C3CCCCC3)ccc2O[C@H]1CN(C)Cc1ccc(Cl)c(Cl)c1,inactive
20,C[C@@H]1CN([C@H](C)CO)C(=O)c2cccc(NC(=O)CCCCCC(=O)Nc3ccccc3N)c2O[C@H]1CN(C)Cc1ccccc1,inactive
21,Cc1cc(C)c(NC(=O)CN(CC(=O)O)CC(=O)O)c(C)c1Br,inactive

row,Compound,cytotoxicity call
1,COc1ccc(S(=O)(=O)N2C[C@H](O)COC[C@@H]3O[C@@H](CC(=O)NCCCN(C)C)CC[C@H]32)cc1,inactive
2,C[C@@H]1CCCCO[C@@H](CN(C)Cc2ccc(C(F)(F)F)cc2)[C@H](C)CN([C@H](C)CO)C(=O)c2cc(NS(=O)(=O)c3ccc(F)cc3)ccc2O1,inactive
3,C[C@H]1CN([C@@H](C)CO)C(=O)c2ccccc2-c2ccccc2CO[C@@H]1CN(C)Cc1cccc(C(F)(F)F)c1,inactive
4,C[C@H]1CN([C@@H](C)CO)C(=O)c2cc(NS(=O)(=O)c3ccc(F)cc3)ccc2O[C@@H]1CN(C)Cc1ccc(Cl)c(Cl)c1,active
5,CN1CCCN=C1C=Cc1cccc(O)c1.O=C(O)c1cc2ccccc2c(Cc2c(O)c(C(=O)O)cc3ccccc23)c1O,inactive
6,C[C@@H](O)Cn1cnc2c1c(=O)n(C)c(=O)n2C,inactive
7,C[C@H]1CN([C@@H](C)CO)C(=O)c2cccc(NC(=O)c3cnccn3)c2O[C@@H]1CN(C)S(=O)(=O)c1cccs1,inactive
8,C[C@@H]1CCCCO[C@@H](CN(C)C(=O)NC2CCCCC2)[C@H](C)CN([C@@H](C)CO)C(=O)c2cc(NC(=O)Cc3ccccc3)ccc2O1,inactive
9,C[C@@H]1CN([C@@H](C)CO)C(=O)c2ccccc2-c2ccccc2CO[C@H]1CN(C)C(=O)N[C@H](C)c1ccccc1,inactive
10,COc1cccc(C#Cc2cnc3c(c2)C(=O)N([C@@H](C)CO)C[C@H](C)[C@@H](CN(C)C(=O)C2CCC2)O3)c1,inactive
11,C[C@@H]1CN([C@H](C)CO)C(=O)c2cc(NC(=O)Cc3cn(C)c4ccccc34)ccc2O[C@@H]1CN(C)Cc1ccc(Cl)c(Cl)c1,active
12,COc1ccccc1-c1cccc(-c2nc(C(=O)Nc3nccs3)cc3c2[C@H](CCO)N(C(=O)CC2CC2)C3)c1,inactive
13,C[C@@H]1CCCCO[C@@H](CN(C)Cc2ccc(C(=O)Nc3ccccc3N)cc2)[C@@H](C)CN([C@H](C)CO)C(=O)c2cc(NC(=O)Nc3cccc4ccccc34)ccc2O1,inactive
14,C[C@@H]1CN([C@@H](C)CO)C(=O)c2cc(NC(=O)Nc3ccc(C(F)(F)F)cc3)ccc2O[C@H]1CN(C)Cc1ccc(Oc2ccccc2)cc1,active
15,C[C@@H]1CCCCO[C@@H](CN(C)C(=O)Nc2ccc(F)cc2)[C@@H](C)CN([C@H](C)CO)C(=O)c2cc(NC(=O)CCCN(C)C)ccc2O1,inactive
16,C[C@H]1CCCCO[C@@H](CN(C)Cc2ccc(C(F)(F)F)cc2)[C@@H](C)CN([C@@H](C)CO)C(=O)c2cc(NC(=O)c3ccccc3)ccc2O1,active
17,CC(C)(C)CC(C)(C)c1ccc(O)c(Cc2ccc(Cl)cc2Cl)c1,active
18,C[C@@H]1CN([C@H](C)CO)C(=O)c2cc(NC(=O)C3CCCCC3)ccc2O[C@@H](C)CCCCO[C@H]1CN(C)Cc1ccccc1,inactive
19,Cc1noc(C)c1S(=O)(=O)Nc1ccc2c(c1)C(=O)N([C@@H](C)CO)C[C@@H](C)[C@@H](CN(C)C(=O)Nc1ccc(C(F)(F)F)cc1)OCCCC[C@@H](C)O2,inactive
